# Source: PubChem BioAssay
# The source made the active and inactive calls.
# Assays:
# [1] = E. coli DRC41 culture turbidity changes, primary screen, E. coli filamentation inducer project, strain DRC41, OD650, 48 h (AID 1152);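 also: E. coli MC1000 strain DRC41 lacking acrAB efflux pump and sulA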; details: E. coli DRC41 (acrAB sulA), higher = more signal, called active from +8 up or from −8 down
# [2] = small-molecule binders of probe aLefty1, primary screen, biochemical, small-molecule microarray, 635/667 nm fluorescence (AID 1153); details: higher = more signal;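 also: score merges spot fluorescence with signal-to-noise ratio from the scanned slide images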
# [3] = PSAC antagonists in infected red cells, primary screen, cell-based, P. falciparum Indochina, OD700, 1 h (AID 1154); details: P. falciparum Indochina infected RBC osmotic lysis, higher = more signal, called active from +8 up or from −8 down
# [4] = PSAC antagonists in infected red cells, primary screen, cell-based, P. falciparum Indochina, OD700, 2 h (AID 1155);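 also: lysis reports solute entry through the parasite surface anion channel PSAC; channel blockers reduce lysis of infected cells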; details: P. falciparum Indochina infected erythrocytes, osmotic lysis OD700; higher = more signal, called active from +8 up or from −8 down
# [5] = osmotic lysis modulators in infected erythrocytes, primary screen, PSAC antagonist project, cell-based, P. falciparum Indochina, OD700, 3 h (AID 1156); details: higher = more signal, called active from +8 up or from −8 down
# [6] = PSAC antagonists in infected red cells, primary screen, cell-based, P. falciparum Indochina, OD700, 18 h (AID 1157); details: P. falciparum Indochina infected erythrocytes, osmotic lysis OD700, 18 h; higher = more signal, called active from +8 up or from −8 down
# [7] = modulators of S6 phosphorylation in cells, primary screen, cell-based, A549, cytoblot, luminescence, serum-stimulated (AID 1158); details: A549 phospho-S6 cytoblot, 5 h, higher = more signal;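 also: serum-stimulated A549 lung adenocarcinoma cells; signal is phosphorylated S6 detected by cytoblot immunostaining with HRP secondary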
# [8] = biological target: NADPH oxidase 2 (Homo sapiens) (UniProt P04839); assay: NOX2-dependent H2O2 signal modulators, primary screen, NOX inhibitor project, cell-based, HEK293-NOX2, PMA-stimulated, Amplex Red fluorescence (AID 1159); details: 45 min, higher = more signal, called active from +8 up or from −8 down; also: test concentration not given here
# [9] = biological target: NADPH oxidase 4 (Homo sapiens) (UniProt Q9NPH5); assay: NOX4-dependent H2O2 signal modulators, primary screen, NOX inhibitor project, cell-based, HEK293-NOX4, tetracycline-induced, Amplex Red fluorescence (AID 1160); details: 45 min, higher = more signal, called active from +8 up or from −8 down
# [10] = biological target: NADPH oxidase 5 (Homo sapiens) (UniProt Q96PH1); assay: NOX5-dependent H2O2 signal modulators, primary screen, NOX inhibitor project, cell-based, HEK293-NOX5, Amplex Red fluorescence (AID 1161); details: HEK293-NOX5, ionomycin, 45 min, higher = more signal
# [11] = A549 cell viability effects, profiling panel, calcein-AM fluorescence, 48 h, basal (AID 1162); details: higher = more signal; also: test concentration not given here
# [12] = adipocyte viability effects, profiling panel, cell-based, 3T3-L1 adipocytes, calcein-AM fluorescence, 48 h, basal (AID 1163); details: 3T3-L1 adipocytes viability, higher = more signal; also: test concentration not given here
# [13] = HepG2 cell viability effects, profiling panel, calcein-AM fluorescence, 48 h, basal (AID 1164); details: higher = more signal; also: test concentration not given here
# [14] = MM1S cell viability effects, profiling panel, calcein-AM fluorescence, 48 h, basal (AID 1165); details: higher = more signal;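 also: viability of MM1S multiple myeloma cells under basal unstimulated conditions; test concentration not given here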
# [15] = basal RPMI8226 viability, no added stimulus, profiling panel, cell-based, calcein-AM fluorescence, 48 h, PK04 Diversity Set (AID 1166); details: RPMI8226 myeloma viability, higher = more signal;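 also: cells grown under basal conditions without added stimulus; test concentration not given here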
# [16] = basal HepG2 mitochondrial membrane potential changes, profiling panel, cell-based, JC-1 fluorescence, 24 h, 100 nL compound (AID 1167); details: higher = more signal; also: test concentration not given here
# [17] = basal 3T3-L1 adipocyte mitochondrial potential changes, profiling panel, cell-based, JC-1 fluorescence, 3T3-L1 adipocytes, 24 h, 100 nL compound (AID 1168); details: JC-1 mitochondrial fluorescence, higher = more signal, called active from +8 up or from −8 down; also: test concentration not given here
# [18] = basal RPMI8226 mitochondrial membrane potential changes, profiling panel, cell-based, JC-1 fluorescence, 24 h, 100 nL compound (AID 1169); details: RPMI8226 myeloma, JC-1 mitochondrial potential fluorescence, higher = more signal; also: test concentration not given here
# [19] = basal MM1S mitochondrial membrane potential changes, profiling panel, cell-based, JC-1 fluorescence, 24 h, 100 nL compound (AID 1170); details: higher = more signal; also: test concentration not given here
# [20] = A549 lung cancer cell viability effects, profiling panel, resazurin fluorescence, 24 h, PK04 Diversity Set (AID 1171); details: higher = more signal, called active from +8 up or from −8 down; also: test concentration not given here
# Chain of NADPH oxidase 5 (Homo sapiens) (Q96PH1 whole entry, looked up): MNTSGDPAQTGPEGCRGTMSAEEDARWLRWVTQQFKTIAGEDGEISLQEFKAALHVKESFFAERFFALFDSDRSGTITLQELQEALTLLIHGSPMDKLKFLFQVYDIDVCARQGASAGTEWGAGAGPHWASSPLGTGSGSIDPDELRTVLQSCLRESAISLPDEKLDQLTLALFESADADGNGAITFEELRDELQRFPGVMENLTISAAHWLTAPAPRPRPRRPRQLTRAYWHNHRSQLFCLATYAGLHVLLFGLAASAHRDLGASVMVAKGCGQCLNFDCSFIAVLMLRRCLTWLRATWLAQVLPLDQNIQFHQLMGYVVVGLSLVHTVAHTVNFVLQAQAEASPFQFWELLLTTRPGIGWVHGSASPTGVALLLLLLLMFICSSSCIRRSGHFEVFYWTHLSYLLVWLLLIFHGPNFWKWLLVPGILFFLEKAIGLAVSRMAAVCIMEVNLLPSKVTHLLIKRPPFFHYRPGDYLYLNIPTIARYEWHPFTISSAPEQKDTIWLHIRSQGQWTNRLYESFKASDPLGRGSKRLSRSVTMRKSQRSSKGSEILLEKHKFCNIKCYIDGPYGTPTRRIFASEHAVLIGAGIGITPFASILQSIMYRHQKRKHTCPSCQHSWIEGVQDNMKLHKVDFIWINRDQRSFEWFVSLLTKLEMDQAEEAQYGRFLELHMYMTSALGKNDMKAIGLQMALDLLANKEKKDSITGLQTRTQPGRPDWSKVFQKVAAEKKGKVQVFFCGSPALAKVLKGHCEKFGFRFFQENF
# Chain of NADPH oxidase 2 (Homo sapiens) (P04839 whole entry, looked up): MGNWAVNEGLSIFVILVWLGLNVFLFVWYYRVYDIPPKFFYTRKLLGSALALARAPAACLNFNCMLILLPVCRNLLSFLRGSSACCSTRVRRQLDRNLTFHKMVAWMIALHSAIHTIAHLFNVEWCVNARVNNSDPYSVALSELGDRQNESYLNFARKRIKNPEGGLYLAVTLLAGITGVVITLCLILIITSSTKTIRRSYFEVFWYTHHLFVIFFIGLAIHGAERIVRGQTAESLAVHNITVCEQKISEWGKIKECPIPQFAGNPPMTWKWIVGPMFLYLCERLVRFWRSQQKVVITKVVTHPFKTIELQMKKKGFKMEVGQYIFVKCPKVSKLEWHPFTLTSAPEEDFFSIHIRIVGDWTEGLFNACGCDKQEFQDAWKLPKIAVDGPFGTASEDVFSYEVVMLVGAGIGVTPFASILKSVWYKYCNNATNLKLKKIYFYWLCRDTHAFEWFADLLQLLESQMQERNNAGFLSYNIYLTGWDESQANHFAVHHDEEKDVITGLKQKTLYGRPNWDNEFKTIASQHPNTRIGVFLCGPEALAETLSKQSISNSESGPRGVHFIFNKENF
# Chain of NADPH oxidase 4 (Homo sapiens) (Q9NPH5 whole entry, looked up): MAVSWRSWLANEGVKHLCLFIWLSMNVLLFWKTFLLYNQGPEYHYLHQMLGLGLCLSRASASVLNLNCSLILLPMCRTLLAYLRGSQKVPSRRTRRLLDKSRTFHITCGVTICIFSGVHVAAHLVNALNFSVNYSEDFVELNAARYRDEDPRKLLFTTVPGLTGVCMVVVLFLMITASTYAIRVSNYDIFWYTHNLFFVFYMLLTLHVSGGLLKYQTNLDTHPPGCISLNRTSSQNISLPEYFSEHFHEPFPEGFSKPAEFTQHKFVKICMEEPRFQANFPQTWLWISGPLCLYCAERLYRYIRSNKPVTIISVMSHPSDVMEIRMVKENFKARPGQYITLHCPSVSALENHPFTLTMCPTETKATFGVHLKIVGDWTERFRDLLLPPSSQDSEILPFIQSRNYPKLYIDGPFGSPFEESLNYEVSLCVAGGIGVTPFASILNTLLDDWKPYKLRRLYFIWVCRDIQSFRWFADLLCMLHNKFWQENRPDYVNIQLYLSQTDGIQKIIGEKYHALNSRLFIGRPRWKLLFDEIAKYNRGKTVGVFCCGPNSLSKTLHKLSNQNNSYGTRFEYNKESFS
SMILES,z-score [1],composite z-score [2],z-score [3],z-score [4],z-score [5],z-score [6],z-score [7],z-score [8],z-score [9],z-score [10],z-score [11],z-score [12],z-score [13],z-score [14],z-score [15],z-score [16],z-score [17],z-score [18],z-score [19],z-score [20]
CC(C)(C)OC(=O)CC[C@]1(C(=O)NCCN2CCOCC2)COC(c2ccc(OCCCO)cc2)=N1,1.04 (inactive),0.319,18.7 (active),2.01 (inactive),0.0229 (inactive),0.791 (inactive),-0.395,-2.08 (inactive),0.08 (inactive),-0.137,0.263,-0.555,0.854,-0.61,0.512,0.0561,0.588 (inactive),0.212,-0.699,0.412 (inactive)
O=C1OCCC/C=C\[C@H]2OC34C=CCN(c5ccc6ccccc6c5)C(=O)[C@H]3N(CCCCCO)C(=O)[C@@H]4C12 (stereo not given in full),-0.829 (inactive),-0.147,0.29 (inactive),-0.0458 (inactive),-0.455 (inactive),-0.181 (inactive),-0.839,0.814 (inactive),-0.15 (inactive),1.58,0.0648,0.456,0.513,0.0795,-0.681,0.337,-0.318 (inactive),0.873,-0.505,0.123 (inactive)
CCN(CC)c1ccc(N2CC=CC34O[C@@H]5/C=C\CCC(C)OC(=O)C5[C@H]3C(=O)N(CCCCCO)[C@@H]4C2=O)cc1 (stereo not given in full),-0.0949 (inactive),-0.147,-0.062 (inactive),-0.928 (inactive),-0.356 (inactive),-0.427 (inactive),0.414,-0.0453 (inactive),-0.419 (inactive),0.779,0.192,-0.743,0.0376,1.56,-0.863,0.423,0.158 (inactive),-0.0486,1.29,0.697 (inactive)
COc1cc(OC)c(C(O)C2C=CC3C(=O)NC(=O)C3N2Nc2ccccn2)cc1Br (stereo not given),-0.718 (inactive),-0.172,1.54 (inactive),0.783 (inactive),0.332 (inactive),0.876 (inactive),-0.732,-0.0691 (inactive),-2.81 (inactive),-2.05,0.837,-1.06,0.224,-0.459,-0.0109,-0.866,0.0212 (inactive),0.217,0.171,-0.924 (inactive)
O=C(O)C1N=C(c2ccc(OCCCO)cc2)N(c2ccccc2)O1 (stereo not given),0.0785 (inactive),0.0245,18.5 (active),2.35 (inactive),0.874 (inactive),0.497 (inactive),-0.284,-2.6 (inactive),0.0373 (inactive),-0.638,-0.906,0.135,-0.0572,0.569,-0.547,-0.142,0.663 (inactive),-1.22,-0.228,0.417 (inactive)
C=CCNC(=O)[C@H]1[C@@H]2C(=O)O[C@@H](c3ccccc3)[C@@H](c3ccccc3)N2[C@@H](c2ccc(O)cc2)[C@]12C(=O)Nc1ccc(C#CCCO)cc12,0.605 (inactive),0.117,5.56 (inactive),0.608 (inactive),-0.763 (inactive),0.443 (inactive),-0.0803,0.67 (inactive),-0.436 (inactive),0.603,0.838,-0.655,0.122,0.994,0.168,-0.757,0.651 (inactive),-0.873,-0.723,0.437 (inactive)
COC(=O)[C@@]1(Cc2ccc(OC)cc2)[C@H]2c3cc(C(=O)N4CCCC4)n(CCc4ccc(O)c(O)c4)c3C[C@H]2CN1C(=O)c1ccccc1,-1.84 (inactive),0.378,5.39 (inactive),0.451 (inactive),2.1 (inactive),0.912 (inactive),0.198,-3.75 (inactive),-8.38 (active),-7.92,-0.393,0.609,-0.0727,-3.36,-2.19,0.923,-1.13 (inactive),-0.445,-1.13,-0.0046 (inactive)
CCCCCCCCCCC(O)C1C=CC2C(=O)NC(=O)C2N1Nc1ccc(Cl)cc1Cl (stereo not given),-2.32 (inactive),0.335,4.61 (inactive),2.51 (inactive),-1.75 (inactive),1.78 (inactive),-0.428,0.684 (inactive),-1.86 (inactive),-0.838,-4.55,0.061,-3.5,-3.8,-4.21,-3.53,-0.354 (inactive),-0.931,-1.08,-1.52 (inactive)
C=C(CCCC)/C(=C/C[C@@H](OC(C)=O)c1cccc(OCCO)c1)c1cnc2ccccc2c1,0.776 (inactive),0.201,23.6 (active),6.35 (inactive),2.48 (inactive),1.51 (inactive),0.237,-2.25 (inactive),-0.934 (inactive),-2.22,0.238,1.3,-0.0152,-1.47,-2.31,2.23,-2 (inactive),-0.423,-0.714,0.329 (inactive)
